# Assay results published in the supplement of paper PMC7156485.
# “And” between values parts separate entries of the source, which are not always exact repeats. Equal values may be shown once. ± gives the standard deviation of the averaged measurements.
# Tested on: TDF
# Test: cell number relative to DMSO (% of DMSO); higher = more cells (less growth inhibition / toxicity)
# Settings: concentration: 10 µM; 24 h
# In short: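 Six fields per well were imaged at ×10 after the cells were fixed in 3.7% formaldehyde and stained with a rabbit anti-H1.0 antibody, an AlexaFluor 647 secondary and DAPI. The HCC1569 and TDF cells had been plated at 800 per well in 384-well plates (RPMI, 10% FBS) and treated in triplicate with compounds at 10 µM for 24 h at 37 °C. The values are the median of replicates of H1.0 nuclear intensity or cell number, as percent of the plate control. Smoothing for positional effects was applied to HCC1569 data.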
# 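Also: TDF denotes transformed human dermal fibroblasts of mesenchymal origin.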
row,SMILES,cell number
1,CC(C)=CCC(O)C1=CC(=O)c2c(O)ccc(O)c2C1=O (stereo not given) [Shikonin],38.8
2,CC1(C)SC2C(NC(=O)C(N)c3ccc(O)cc3)C(=O)N2C1C(=O)O (stereo not given) [Amoxicillin],103
3,CC1=NN(c2ccccc2)C(=O)C1,111
4,"O=c1[nH]ccc2c(O)cccc12 [1,5-Isoquinolinediol]",97.2
5,CCCCN1CCC(n2c(=O)[nH]c3ccccc32)CC1.O=C(O)C(=O)O [NS 521 oxalate],102
6,"CN(C)C(=S)NN=C(c1ccccn1)c1ccccn1 [(Z)-di(2-pyridinyl)methanone N,N-dimethylthiosemicarbazone]",52.4
7,Nc1ncnc2c1ncn2C1CCCO1 (stereo not given),96.4
8,CC12C=CC(=O)C=C1CCC1C2=CCC2(C)C(C(=O)CN3CCN(c4cc(N5CCCC5)nc(N5CCCC5)n4)CC3)CCC12.O=C(O)C=CC(=O)O (stereo not given),93.4 and 95.2
9,CC=C(C)C(=O)OC1CC(C)=CC(=O)C2(C)CCC(O)(C(C)C)C12 (stereo not given) [Lapidin],102
10,Oc1ccc(O)cc1 [Hydroquinone],76.8 ± 3.5
11,O=C(CCc1ccc(O)cc1)c1c(O)cc(O)cc1O [Phloretin],98.5 ± 17
12,"CCCCCC(O)CCC1C(O)CC(=O)C1CCCCCCC(=O)O (stereo not given) [13,14-Dihydro-prostaglandin E1]",104
13,Clc1ccc(C(Cn2ccnc2)OCc2csc3c(Cl)cccc23)c(Cl)c1.O=[N+]([O-])O (stereo not given),100
14,CCN(CC)CCNC(=O)c1ccc(NC(C)=O)cc1.Cl [N-Acetylprocainamide hydrochloride],110
15,CCOC(=O)C1=CC(OC(CC)CC)C(NC(C)=O)C(N)C1 (stereo not given) [Oseltamivir],100
16,Nc1nc(Nc2ccccc2)nc2c1ncn2C1OC(CO)C(O)C1O (stereo not given) [2-Phenylaminoadenosine],100
17,CC(=O)O.O=C(NCC1CCCCN1)c1cc(OCC(F)(F)F)ccc1OCC(F)(F)F (stereo not given) [Flecainide acetate],101 ± 1.2
18,CC[N+](CC)(CC)CCOc1cccc(OCC[N+](CC)(CC)CC)c1OCC[N+](CC)(CC)CC.[I-].[I-].[I-] [Gallamine triethiodide],99
19,COc1cc(/C=C/C(=O)CC(=O)/C=C/c2ccc(O)cc2)ccc1O,66.7
20,Cc1cc(C)c(C=C2C(=O)Nc3ccccc32)[nH]1,108 and 105

row,SMILES,cell number
1,CCCCc1oc2ccccc2c1C(=O)c1cc(I)c(OCCN(CC)CC)c(I)c1.Cl [Amiodarone hydrochloride],92
2,CN(CC=CC#CC(C)(C)C)Cc1cccc2ccccc12.Cl,105
3,CN1CCc2cccc3c2C1Cc1ccc(O)c(O)c1-3.Cl (stereo not given) [Apomorphine hydrochloride hemihydrate],87.9
4,CC1CCC2(C(=O)O)CCC3(C)C(=CCC4C5(C)CCC(O)C(C)(C)C5CCC43C)C2C1C (stereo not given) [Ursolic acid],101
5,COc1ccc(S(=O)(=O)N(CCO)c2ccccc2CN(C)CC=Cc2ccc(Cl)cc2)cc1,86.7
6,NCC1OC(OC2C(CO)OC(OC3C(O)C(N)CC(N)C3OC3OC(CN)C(O)C(O)C3N)C2O)C(N)C(O)C1O (stereo not given) [Neomycin],93.4 ± 5.1
7,"c1ccc(-c2ccccn2)nc1 [2,2'-Bipyridyl]",95
8,COc1cccc(-c2cc(=O)c3ccccc3o2)c1N,105 and 103
9,CC(CN1c2ccccc2Sc2ccccc21)N(C)C.Cl (stereo not given) [Promethazine hydrochloride],96.9
10,Cc1nn(C)c2nc(NNC(=O)Nc3cc(Cl)nc(Cl)c3)cc(C(C)C)c12,12.8
11,CN1C(=O)CC(C(=O)O)C1c1cccnc1 (stereo not drawn) [Trans-4-Cotininecarboxylic acid],100
12,CC(=O)C1CCC2C3CC=C4CC(OS(=O)(=O)[O-])CCC4(C)C3CCC12C.[Na+] (stereo not given) [Pregnenolone sulfate sodium],110
13,O=C1c2c(O)cc(O)cc2O[C@H](c2cc(O)c(O)c(O)c2)[C@H]1O,99.5
14,O=C1NC(c2cccc([N+](=O)[O-])c2)=CCN1c1ccccc1O,104
15,CC(C)C(CO)Nc1nc(Nc2cccc(Cl)c2)c2ncn(C(C)C)c2n1 (stereo not given) [Purvalanol A],61.8 ± 9.4
16,CC(=O)OCC[N+](C)(C)C [Acetylcholine],103
17,CN1CCN2c3ccccc3Cc3ccccc3C2C1.Cl (stereo not given) [Mianserin hydrochloride],101
18,Cc1c2c(c(O)c3c(O)cccc13)C(=O)OC2C1C(O)C(=O)C(C(N)=O)=C(O)C1N(C)C (racemic),93.1
19,Cc1ccc(-c2c(-c3nn(C)c4ncnc(N5CC[C@H](N6CCCCC6)C5)c34)cnn2C)cc1,96.4
20,"Cl.c1ccc(CN2CCC3(CCCc4ccccc43)CC2)cc1 [L-687,384 hydrochloride]",96
